Laboratory results as given in PubChem BioAssay AID1159580 (chemical genetic matrix, 2015).
“And” between values parts separate entries of the source, which are not always exact repeats. Equal entries are not always repeated. Among all 5,500 compounds or so, about 2,000 (36%) were called active. Another 18% or so got no clear call; they are omitted. No stated cut-off is given here; in the data, active means normalized growth mostly below about 0.91 (no sharp cut-off); inconclusive means no clear call, values can overlap the other calls; inactive means mostly above about 0.92. This is one part of the list.

Assay: chemical genetic growth profiling, strain panel (AID 1159580);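 further: tested at 20 µM; growth read once vehicle control cultures reached saturation at 30 °C; 1 = growth at the plate median or of vehicle wells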
Conditions: S. cerevisiae deletion strains, growth OD

Measured: normalized growth

CC1(C)C2CC(=O)[C@]3(C)C(CC[C@@]4(C)[C@H](c5ccoc5)OC(=O)[C@H]5O[C@]543)[C@@]2(C)C(=O)C[C@H]1O (stereo not given in full)
inactive: locus YAL013W, strain DEP1, stronger effect = lower value 1.03 | locus YAL021C, strain ccr4, stronger effect = lower value 1.01 | locus YAL026C, strain drs2, stronger effect = lower value 1 | locus YAL030W, strain snc1, stronger effect = lower value 1.01 | locus YBL061C, strain skt5, stronger effect = lower value 1 | locus YBR009C, strain hhf1, stronger effect = lower value 0.992 | locus YBR021W, strain FUR4, stronger effect = lower value 0.995 | locus YBR023C, strain chs3, stronger effect = lower value 1.02 | locus YBR171W, strain sec66, stronger effect = lower value 1.01 | locus YBR229C, strain ROT2, stronger effect = lower value 1 | locus YBR231C, strain swc5, stronger effect = lower value 1 | locus YBR279W, strain paf1, stronger effect = lower value 1.01 | locus YCL011C, strain gbp2, stronger effect = lower value 1.02 | locus YCL016C, strain dcc1, stronger effect = lower value 1.01 | locus YCL029C, strain bik1, stronger effect = lower value 1.01 | locus YCL061C, strain MRC1, stronger effect = lower value 1 | locus YCL069W, strain vba3, stronger effect = lower value 1.01 | locus YCR088W, strain abp1, stronger effect = lower value 1.01 | locus YDL005C, strain med2, stronger effect = lower value 1 | locus YDL035C, strain GPR1, stronger effect = lower value 0.975 | locus YDL040C, strain nat1, stronger effect = lower value 1 | locus YDL074C, strain BRE1, stronger effect = lower value 1.03 | locus YDL101C, strain DUN1, stronger effect = lower value 1.03 | locus YDL185W, strain tfp1, stronger effect = lower value 1.02 | locus YDL192W, strain arf1, stronger effect = lower value 1.01 | locus YDR001C, strain nth1, stronger effect = lower value 1 | locus YDR069C, strain doa4, stronger effect = lower value 0.995 | locus YDR101C, strain arx1, stronger effect = lower value 1 | locus YDR137W, strain rgp1, stronger effect = lower value 1.06 | locus YDR150W, strain NUM1, stronger effect = lower value 1 | locus YDR159W, strain sac3, stronger effect = lower value 1.01 | locus YDR162C, strain NBP2, stronger effect = lower value 0.983 | locus YDR195W, strain ref2 0.977 | locus YDR297W, strain sur2, stronger effect = lower value 1.01 | locus YDR318W, strain mcm21, stronger effect = lower value 1.01 | locus YDR334W, strain swr1, stronger effect = lower value 1.01 | locus YDR335W, strain msn5, stronger effect = lower value 0.999 | locus YDR388W, stronger effect = lower value 1.01 | locus YDR392W, strain spt3, stronger effect = lower value 1.01 | locus YDR502C, strain sam2, stronger effect = lower value 1.02 | locus YEL003W, strain gim4, stronger effect = lower value 1.01 | locus YEL037C, strain rad23, stronger effect = lower value 1 | locus YEL061C, strain CIN8 (second series), stronger effect = lower value 0.996 | locus YEL061C, strain CIN8, stronger effect = lower value 1 | locus YER015W, strain faa2, stronger effect = lower value 0.995 | locus YER016W, strain bim1, stronger effect = lower value 1.01 | locus YER110C, stronger effect = lower value 1.02 | locus YER111C, strain swi4, stronger effect = lower value 1.01 | locus YER155C, strain BEM2 (second series), stronger effect = lower value 1.02 | locus YER155C, strain BEM2, stronger effect = lower value 1 | locus YER167W, strain BCK2, stronger effect = lower value 0.993 | locus YFR010W, strain ubp6, stronger effect = lower value 0.997 | locus YGL078C, strain dbp3, stronger effect = lower value 1.01 | locus YGL086W, strain mad1, stronger effect = lower value 1.01 | locus YGL167C, strain pmr1, stronger effect = lower value 1.01 | locus YGL173C, strain kem1, stronger effect = lower value 1.02 | locus YGL227W, strain vid30, stronger effect = lower value 1.01 | locus YGL240W, strain doc1, stronger effect = lower value 1.03 | locus YGL248W, strain PDE1, stronger effect = lower value 1.03 | locus YGL253W, strain hxk2, stronger effect = lower value 1 | locus YGR078C, strain PAC10, stronger effect = lower value 1.03 | locus YGR135W, strain pre9, stronger effect = lower value 1.01 | locus YGR252W, strain gcn5, stronger effect = lower value 0.993 | locus YHR013C, strain ard1, stronger effect = lower value 1.01 | locus YHR027C, strain rpn1, stronger effect = lower value 1.01 | locus YHR030C, strain SLT2, stronger effect = lower value 0.992 and 1.02 | locus YHR079C, strain IRE1 (second series), stronger effect = lower value 1.02 | locus YHR079C, strain IRE1, stronger effect = lower value 1.02 | locus YHR094C, strain hxt1, stronger effect = lower value 1.02 | locus YHR129C, strain ARP1, stronger effect = lower value 1.01 | locus YHR142W, strain chs7, stronger effect = lower value 0.999 | locus YHR200W, strain rpn10, stronger effect = lower value 1.01 | locus YIL066C, strain RNR3, stronger effect = lower value 0.979 | locus YIL073C, strain SPO22, stronger effect = lower value 1.03 | locus YIL125W, strain kgd1, stronger effect = lower value 1.01 | locus YIR030C, strain dcg1, stronger effect = lower value 1.02 | locus YJL092W, strain hpr5, stronger effect = lower value 1 | locus YJL095W, strain BCK1 (second series), stronger effect = lower value 1.01 | locus YJL095W, strain BCK1, stronger effect = lower value 1.06 and 1.03 | locus YJL115W, strain asf1, stronger effect = lower value 1 | locus YJL129C, strain trk1, stronger effect = lower value 1.03 | locus YJL134W, strain LCB3, stronger effect = lower value 0.999 | locus YJL154C, strain vps35, stronger effect = lower value 1 | locus YJL164C, strain tpk1, stronger effect = lower value 1 | locus YJL166W, strain qcr8, stronger effect = lower value 1.01 | locus YJL168C, strain set2, stronger effect = lower value 1.01 | locus YJL187C, strain SWE1 (second series), stronger effect = lower value 1.05 | locus YJR043C, strain POL32, stronger effect = lower value 0.963 | locus YJR066W, strain TOR1, stronger effect = lower value 0.956 | locus YJR075W, strain HOC1, stronger effect = lower value 1.03 | locus YKL009W, strain mrt4, stronger effect = lower value 1.03 | locus YKL068W, stronger effect = lower value 1.01 | locus YKL085W, strain MDH1 (second series), stronger effect = lower value 1 | locus YKL085W, strain MDH1, stronger effect = lower value 1 | locus YKL160W, strain elf1, stronger effect = lower value 1.01 | locus YKL190W, strain CNB1, stronger effect = lower value 1.01 | locus YKR001C, strain vps1, stronger effect = lower value 1.05 | locus YKR026C, strain gcn3, stronger effect = lower value 1 | locus YKR091W, strain srl3, stronger effect = lower value 1 | locus YLL001W, strain dnm1, stronger effect = lower value 1.01 | locus YLL026W, stronger effect = lower value 1.01 | locus YLL041C, strain sdh2, stronger effect = lower value 0.998 | locus YLR027C, strain aat2, stronger effect = lower value 1.01 | locus YLR039C, strain RIC1, stronger effect = lower value 1.02 | locus YLR058C, strain SHM2, stronger effect = lower value 1.02 | locus YLR102C, strain apc9, stronger effect = lower value 1.02 | locus YLR113W, strain HOG1, stronger effect = lower value 0.981 | locus YLR221C, strain rsa3, stronger effect = lower value 1 | locus YLR258W, strain gsy2, stronger effect = lower value 1.01 | locus YLR262C, strain YPT6 (second series), stronger effect = lower value 0.982 | locus YLR262C, strain YPT6, stronger effect = lower value 1 | locus YLR268W, strain sec22, stronger effect = lower value 1.02 | locus YLR320W, strain mms22, stronger effect = lower value 1.01 | locus YLR330W, strain CHS5, stronger effect = lower value 1 | locus YLR342W, strain FKS1 (second series), stronger effect = lower value 0.988 | locus YLR342W, strain FKS1, stronger effect = lower value 1.01 | locus YLR357W, strain rsc2, stronger effect = lower value 0.994 | locus YLR370C, strain arc18, stronger effect = lower value 0.996 | locus YLR371W, strain rom2, stronger effect = lower value 1.02 | locus YLR384C, strain iki3, stronger effect = lower value 1.01 | locus YLR418C, strain cdc73, stronger effect = lower value 1.03 | locus YML016C, strain PPZ1, stronger effect = lower value 0.997 | locus YML032C, strain rad52, stronger effect = lower value 1.01 | locus YML120C, strain ndi1, stronger effect = lower value 1.01 | locus YML124C, strain tub3, stronger effect = lower value 1.01 | locus YMR058W, strain fet3, stronger effect = lower value 1 | locus YMR078C, strain ctf18, stronger effect = lower value 1.02 | locus YMR125W, strain sto1, stronger effect = lower value 1.02 | locus YMR129W, stronger effect = lower value 1.02 | locus YMR205C, strain PFK2, stronger effect = lower value 1 | locus YMR223W, strain ubp8, stronger effect = lower value 1.01 | locus YMR231W, strain pep5, stronger effect = lower value 1.01 | locus YMR263W, strain SAP30, stronger effect = lower value 1.04 | locus YMR307W, strain GAS1, stronger effect = lower value 1.04 | locus YNL067W, strain RPL9B, stronger effect = lower value 1.05 | locus YNL071W, strain lat1, stronger effect = lower value 1 | locus YNL153C, strain GIM3, stronger effect = lower value 1.04 | locus YNL183C, strain NPR1, stronger effect = lower value 0.962 | locus YNL209W, strain ssb2, stronger effect = lower value 0.997 | locus YNL233W, strain BNI4, stronger effect = lower value 1.04 | locus YNL248C, strain rpa49, stronger effect = lower value 1.02 | locus YNL250W, strain rad50, stronger effect = lower value 1.02 | locus YNL271C, strain bni1, stronger effect = lower value 1.01 | locus YNL298W, strain CLA4, stronger effect = lower value 1.02 | locus YNL307C, strain MCK1, stronger effect = lower value 1.02 | locus YNL322C, strain KRE1 (second series), stronger effect = lower value 1.03 | locus YNR049C, strain mso1, stronger effect = lower value 0.995 | locus YNR052C, strain pop2, stronger effect = lower value 1.02 | locus YOL012C, strain htz1 2.06 | locus YOL147C, strain pex11, stronger effect = lower value 1.02 | locus YOR001W, strain rrp6, stronger effect = lower value 0.995 | locus YOR061W, strain CKA2, stronger effect = lower value 0.999 | locus YOR069W, strain VPS5, stronger effect = lower value 1.01 | locus YOR070C, strain gyp1, stronger effect = lower value 1.01 | locus YOR080W, strain dia2, stronger effect = lower value 0.997 | locus YOR083W, strain WHI5, stronger effect = lower value 1.01 | locus YOR106W, strain vam3, stronger effect = lower value 1 | locus YOR136W, strain idh2, stronger effect = lower value 1.03 | locus YOR144C, strain elg1, stronger effect = lower value 1.01 | locus YOR184W, strain ser1, stronger effect = lower value 1.01 | locus YOR231W, strain MKK1, stronger effect = lower value 1.02 | locus YOR265W, strain rbl2, stronger effect = lower value 0.99 | locus YOR270C, strain vph1, stronger effect = lower value 0.948 | locus YOR290C, strain snf2, stronger effect = lower value 1.01 | locus YOR316C, strain cot1, stronger effect = lower value 1.01 | locus YPL051W, strain arl3, stronger effect = lower value 1.01 | locus YPL078C, strain atp4, stronger effect = lower value 1.01 | locus YPL106C, strain sse1, stronger effect = lower value 1.01 | locus YPL240C, strain hsp82, stronger effect = lower value 1.02 | locus YPL256C, strain CLN2, stronger effect = lower value 1.01 | locus YPR119W, strain clb2, stronger effect = lower value 1.01 | locus YPR141C, strain kar3, stronger effect = lower value 1.01 | locus YPR163C, strain tif3, stronger effect = lower value 1.01 | locus YPR167C, strain met16, stronger effect = lower value 1.01 | strain wtn01, stronger effect = lower value 1.02
